Counter-ions that a name gives are not always drawn. In all, about 1,000 compounds were measured (“cFRET/donor change relative to DMSO, normalised to beta-lapachone positive control (supercomplex I-IV assembly)”: median about 0.18, lowest 2% from about -1 on). This excerpt belongs to a sample that is enriched for the lowest values.
Tested on: C2C12 (NDUFB8-AcGFP / COX8A-DsRed-Monomer FRET reporter)
Assay: cFRET/donor change relative to DMSO, normalised to beta-lapachone positive control (supercomplex I-IV assembly) (fraction of beta-lapachone effect); higher = more respiratory supercomplex assembly
Details: 40 µM; 24 h
Procedure: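 Cells were treated with 40 uM compound for 24 h and imaged on an IN Cell Analyzer 6000. Corrected FRET was divided by donor signal (cFRET/donor) and measured in two replicate experiments. The score is (mean cFRET/donor of compound - mean DMSO) / (mean beta-lapachone 40 uM - mean DMSO). Compounds flagged for prominent cell death, abnormal morphology or decreased cell number were excluded.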

SMILES | cFRET/donor change
O=C(O)c1cc(=O)c2ccccc2[nH]1 [Kynurenic acid] | -0.161
COc1cc2nc(N3CCCN(C)CC3)nc(NC3CCN(Cc4ccccc4)CC3)c2cc1OC | 0.186
COC1=C(OC)C(=O)c2ccccc2C1=O [2,3-Dimethoxy-1,4-naphthoquinone] | 0.433
Nc1cc2c(ncn2CCOCP(=O)(O)O)c(=O)[nH]1 [PMEG hydrate] | 0.0365
Clc1ccc2c(c1)N=C(N1CCNCC1)c1ccccc1N2 [N-Desmethylclozapine] | 0.316
CN(C)c1cc2c(Nc3ccc4c(cnn4Cc4ccccc4)c3)ncnc2cn1 | -7.46
CCN(CC)CCCC(C)Nc1c2ccc(Cl)cc2nc2ccc(OC)cc12 (configuration not stated) [Quinacrine dihydrochloride] | -4.52
CNC(=O)[C@H]1O[C@@H](n2cnc3c(NCc4ccc(N)cc4)ncnc32)[C@H](O)[C@@H]1O | 0.125
Oc1cc2c(c(Cl)c1O)CCNCC2c1ccccc1 (racemic) [(±)-6-Chloro-PB hydrobromide] | 2.85
CCN(CC)CCCCNc1ncc2cc(-c3c(Cl)cccc3Cl)c(NC(=O)NC(C)(C)C)nc2n1 | 0.403
N[C@H](C(=O)O)[C@H](O)c1ccc(O)c(O)c1 | 0.419
CCc1ccc(/C=C2/SC(=S)NC2=O)cc1 | -1.41
COCCOc1cc2ncnc(Cl)c2cc1OCCOC | 0.0633
N=C(N)NCCCCN [Agmatine sulfate] | 0.125
OC[C@H]1O[C@@H](n2cnc3c(N[C@H]4CCC[C@@H]4O)ncnc32)[C@H](O)[C@@H]1O | 0.476
CCN(CC)C(C)CN1c2ccccc2Sc2ccccc21 (configuration not stated) [Ethopropazine hydrochloride] | -0.00468
NCC=CC(=O)O (stereo in doubt) [cis-4-Aminocrotonic acid] | 0.532
CC1=C(C(=O)O)N2C(=O)[C@@H](NC(=O)[C@H](N)c3ccccc3)[C@H]2SC1 [Cephalexin hydrate] | 0.038
Cc1cn(C2C=CC(CO)O2)c(=O)[nH]c1=O (configuration not stated) [2',3'-didehydro-3'-deoxythymidine] | 0.515
O=C(CCSCc1ccco1)NNC(=O)N1Cc2ccccc2Oc2ccc(Cl)cc21 | 0.36
CN(C)C(=O)[C@H](O)[C@H](Cc1ccccc1)NC(=O)c1cc2cc(Cl)ccc2[nH]1 | 0.332
CCCCCCCCCCCCCCCC(=O)OC[C@H](COP(=O)(O)OCCNC(=O)[C@H](C)NC(=O)CC[C@@H](NC(=O)[C@H](C)NC(=O)[C@@H](C)O[C@H]1[C@H](O)[C@@H](CO)OC(O)[C@@H]1NC(C)=O)C(N)=O)OC(=O)CCCCCCCCCCCCCCC (some centres not stated) [Mifamurtide] | -0.0931
Cn1c(=O)c(-c2c(Cl)cccc2Cl)cc2cnc(Nc3ccc(N4CCOCC4)cc3)nc21 | -0.227
CC[C@H]1OC(=O)[C@H](C)[C@@H](O[C@H]2C[C@@](C)(OC)[C@@H](O)[C@H](C)O2)[C@H](C)[C@@H](O[C@@H]2O[C@H](C)C[C@H](NC)[C@H]2O)[C@](C)(O)C[C@@H](C)CN(C)[C@H](C)[C@@H](O)[C@]1(C)O | 0.325
Cn1c(=O)c2[nH]c(-c3ccc(S(=O)(=O)O)cc3)nc2n(C)c1=O [8-(p-Sulfophenyl)theophylline] | 0.086
O=c1[nH]c(=O)n(C2CCCO2)cc1F (configuration not stated) [Tegafur] | 0.268

SMILES | cFRET/donor change
Cc1c(-c2ccc(-c3ccccc3F)cc2)nc2ccc(F)cc2c1C(=O)O [Brequinar sodium salt hydrate] | 0.431
CN(C)CCC(c1ccc(Br)cc1)c1ccccn1 (single isomer, unassigned; (+)) [(+)-Brompheniramine maleate] | 0.114
OC(CCN1CCCCC1)(c1ccccc1)C1CC2C=CC1C2 (configuration not stated) [Biperiden hydrochloride] | 0.472
CC(C)[N+]1(C)[C@@H]2CC[C@H]1C[C@@H](OC(=O)C(CO)c1ccccc1)C2 (some centres not stated) [Ipratropium bromide] | 0.299
O=C(c1ccc(OCCCc2c[nH]cn2)cc1)C1CC1 [Ciproxifan hydrochloride] | 0.224
O=CN(O)CCCP(=O)(O)O [Fosmidomycin sodium salt hydrate] | 0.0766
COc1cc2nc(N(C)CCCNC(=O)C3CCCO3)nc(N)c2cc1OC (configuration not stated) [Alfuzosin hydrochloride] | 0.0541
NCCC[C@](N)(C(=O)O)C(F)F (racemic) [DL-alpha-Difluoromethylornithine hydrochloride] | 0.232
Cc1nc(C#Cc2cccnc2)cs1 [MTEP hydrochloride] | 0.691
N=C(N)c1ccc(OCCCCCOc2ccc(C(=N)N)cc2)cc1 [Pentamidine isethionate] | 0.191
NCC(O)c1ccc(O)c(O)c1 (racemic) [(±)-Norepinephrine (+)bitartrate] | -0.03
COc1ccccc1CNC1CCCNC1c1ccccc1 (configuration not stated) | 0.266
CCCCc1ncc(/C=C(\Cc2cccs2)C(=O)O)n1Cc1ccc(C(=O)O)cc1 [Eprosartan mesylate] | -0.151
CCCCS(=O)(=O)N[C@@H](Cc1ccc(OCCCCC2CCNCC2)cc1)C(=O)O [Tirofiban hydrochloride monohydrate] | 0.174
c1ccc(C2CN3CCSC3=N2)cc1 (single isomer, unassigned; (-)) [(-)-Tetramisole hydrochloride] | 0.472
C[C@@H](c1ncncc1F)[C@](O)(Cn1cncn1)c1ccc(F)cc1F [Voriconazole] | 0.181
O=C1CCC(c2ccc(-n3ccnc3)cc2)=NN1 [Imazodan] | 0.0699
CN(C)c1nc(N)c(C(=O)NC(=N)N)nc1Cl [5-(N,N-Dimethyl)amiloride hydrochloride] | 0.174
CO[C@H]1O[C@@H]2O[C@@]3(C)CC[C@H]4[C@H](C)CC[C@@H]([C@H]1C)[C@@]24OO3 [Artemether] | 0.954
O=Nc1ccc2oc(=O)ccc2c1 [6-Nitroso-1,2-benzopyrone] | -1.07
O=C(O)CCc1ccc(NCc2cccc(Oc3ccccc3)c2)cc1 | -0.4
Cc1cccc(-c2[nH]ncc2-c2ccc3ncccc3n2)n1 | 0.0385
N=C(N)NC(=O)c1nc(Cl)c(N)nc1N [Amiloride hydrochloride] | -0.0692
CC1CCN=C(N)S1 (racemic) [(±)-AMT hydrochloride] | 0.00413
O=C1NC(=O)/C(=C\c2ccc3nccnc3c2)S1 | 2.84
COc1ccc(S(=O)(=O)Nc2nc(-c3cccc([N+](=O)[O-])c3)cs2)cc1OC | 0.458

SMILES | cFRET/donor change
NS(=O)(=O)C#Cc1ccccc1 [Pifithrin-mu] | 0.551
O=C(CCc1ccncc1)NNC(=O)N1Cc2ccccc2Oc2ccc(Cl)cc21 | 0.597
Nc1nc2c(c(=O)[nH]1)C[C@@H](CCc1ccc(C(=O)N[C@@H](CCC(=O)O)C(=O)O)cc1)CN2 [Lometrexol hydrate] | -0.284
Fc1ccc2[nH]c(CN3CCN(c4ccccn4)CC3)cc2c1 | 0.168
CC(N)(Cc1ccc(O)cc1)C(=O)O (racemic) [DL-alpha-Methyl-p-tyrosine] | -0.224
O=c1cc(-c2ccc(O)cc2)oc2cc(O)cc(O)c12 [Apigenin] | -1.74
NS(=O)(=O)c1ccc(-n2nc(C(F)(F)F)cc2-c2ccc(Cl)cc2)cc1 | 0.219
Cn1c(=O)c2nc[nH]c2n(C)c1=O [Theophylline] | 0.334
O=C1NCCc2[nH]c(-c3ccncc3)cc21 | -0.0657
Cc1c(O)cccc1C(=O)N[C@@H](CSc1ccccc1)[C@H](O)CN1C[C@H]2CCCC[C@H]2C[C@H]1C(=O)NC(C)(C)C [Nelfinavir mesylate hydrate] | -0.54
CS(=O)(=O)c1ccc(-n2nc(C(F)(F)F)cc2-c2ccc(F)cc2)cc1 | 0.187
NC1CONC1=O (racemic) [DL-Cycloserine] | 0.397
O=C(Nc1cc(C(F)(F)F)cc(C(F)(F)F)c1)Nc1c(Br)cc(Br)cc1-c1nn[nH]n1 | 1.37
Cc1[nH]c(=O)c(C#N)cc1-c1ccc2nccn2c1 [Olprinone hydrochloride] | 0.211
COc1cc(NS(C)(=O)=O)ccc1Nc1c2ccccc2nc2ccccc12 [Amsacrine hydrochloride] | 0.257
N=c1ccn2c(n1)O[C@H]1[C@H](O)[C@@H](CO)O[C@H]12 [Ancitabine hydrochloride] | -0.0397
CN(CCCOc1ccc(Cc2ccccc2)cc1)CCC(=O)O | 0.52
CCCOc1ccccc1-c1nc2[nH]nnc2c(=O)[nH]1 [Zaprinast] | 0.225
COc1ccc(CCn2nnnc2C2(c3ccc(C)cc3)CC2)cc1 [Mephetyl tetrazole] | 0.388
CCCCC#Cc1nc(NC)c2ncn([C@@H]3O[C@H](CO)[C@@H](O)[C@H]3O)c2n1 | 0.242
CN1[C@@H]2CC[C@H]1C[C@@H](OC(c1ccccc1)c1ccccc1)C2 [Benztropine mesylate] | 0.586
Nc1ccc(-c2ccc3ccccc3n2)cc1 [BF-170 hydrochloride] | -0.429
CCN(CC)CCOc1ccc(Nc2ncc3cc(-c4c(Cl)cccc4Cl)c(=O)n(C)c3n2)cc1 | -5.45
CC(C)(C)NC(=O)[C@@H]1CN(Cc2cccnc2)CCN1C[C@@H](O)C[C@@H](Cc1ccccc1)C(=O)N[C@H]1c2ccccc2C[C@H]1O [Indinavir sulfate salt hydrate] | 0.0944
Cc1cccc(C)c1NC(=O)C(C)N (configuration not stated) [Tocainide hydrochloride] | 0.415
